According to the supplement of paper PMC12632987:

target: UCHL1, P09936; test: median log2 fold change of GCK-ALFA target abundance (FLAG IP / Myc IP barcode read proportion) (log2 ratio); each designed protein is fused to an ALFA-tag nanobody in HEK293 cells to bring the named protein to FLAG-tagged glucokinase (GCK); Myc marks an untargeted standard; higher = target protein stabilised (more abundant); settings: target protein: 3xFLAG-MCP-GCK-ALFA reporter; HEK293 landing pad (RPLP)
Summary of the method: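 The readout is target abundance, the per-binder median log2 ratio of FLAG to Myc barcode read proportions. It came from HEK293 landing-pad cells carrying a recombined ALFA-nanobody-fused binder library, induced with 2 μg mL^−1 doxycycline and transfected with a plasmid for a FLAG-tagged target and a Myc-tagged standard. After 48 h, lysates were immunoprecipitated with anti-FLAG and anti-Myc, and circular RNA barcodes were reverse transcribed, amplified and sequenced. Each barcode needed a proportion of at least 10^−7 in both replicates and each binder at least 3 barcodes per replicate, a pseudocount of 10^−6 was added, and the replicates were pooled.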

Chain of UCHL1, P09936 (P09936 whole entry, looked up, the tested form may be a part): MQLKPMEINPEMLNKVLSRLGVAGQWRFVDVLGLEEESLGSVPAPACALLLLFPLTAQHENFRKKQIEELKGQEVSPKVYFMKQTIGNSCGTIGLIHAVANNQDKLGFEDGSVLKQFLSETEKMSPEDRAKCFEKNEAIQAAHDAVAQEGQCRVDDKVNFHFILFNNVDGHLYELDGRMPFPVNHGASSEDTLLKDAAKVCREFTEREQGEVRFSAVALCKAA

Binder | median log2 fold change
uchl1_2_7562 (protein) KPVFIGVLVTLTAEDKETGKTYRSRRTLIFTESAIEALAEEIKELALNFRDTVGVPVKVEIKVFSTDEAVVERTVAILEKMAEELAKEGIEVTITGEVVK | -1.04
uchl1_2_7563 (protein) ETVFVGVLVTLTAENAETGETFRSRRTYIFTESAIDALVAEIERDALAFREQTGVPVTVDIHIVSTDEAVVRRLEAALRAMAERLAAHGITVNISSTVVR | -0.142
uchl1_2_7560 (protein) KTQFVGVRVDITSLNPETGEVFRARRTLIGTEDSLEAMLEEVRRLVLDFKEQYGGETRVEIRITVSTEETGERAKRLAEELKEELEKEGIEVEVEVEVAK | 0.0724
uchl1_2_7564 (protein) KTIFIGVLVELIAEDEETGKVYRSRHTYIFTESAIDALVEQIKEDALAFKEQTGVPVRVRIHIVSTNEEVVKKLKEKLEEMAEELKKEGIEVEISYTVVK | -0.635
uchl1_89_7575 (protein) EAARREAARARLRRILAATEARVAALLARLGEVPPELAAARDAFFAAARAAIDDPATAAAALAAAEAAARRLVELAPPEYRASFRLATGRLLNALRGWAA | 0.127
uchl1_89_7577 (protein) EEERLEAARERLRRILARTRAEVERLLARLGEVPPELRAALDAFFAAAEAAIADPSTAEAALAEAEAAARRLVELAPPEYRASFRLALGRLVNALLGYAA | 0.111
uchl1_89_7586 (protein) EEERLAAARARLRRILAATRAELERLIASLGVRDPALEAALAAFFAHARRAIEDPATAEEALAAAEAAARELLALAPPEKRADFRLATGRLLNALLGYRA | 0.158
uchl1_2_7573 (protein) KTVFVGIKVTLEAYDEKTGKTYRSTRTLIFTEEALEKAAEEVKELALNFKDAVGVPVTVNVHIVSTDEEVLERLKKLLEEMAKELAKEGITVNISGEVVK | -0.366
uchl1_2_7559 (protein) KTKFVGVLVKVEAVDEKTGKVKKARRTFIGTEENIEKLVEEIEKYVLEFQKEHGKDVKVKIHGVVSDEETAEKLKKKLEEMKKRLEKEGIKVEIEVTVAK | -0.255
uchl1_89_7574 (protein) DPRLDPATAARLRAIAERTEAALRRILTKAGVPQATIDAFLALVRAAADTTIADRAAAPAQLAALEAALRALTARVDPATAANVRLAMGPLLRLLEGVAQ | -0.0395
uchl1_89_7587 (protein) EEARREAARARLERVLAKTRARLEALLARMGAPDPAMVAALDALFDAARTALADPATAEAALAEAEAAARRLVELAPEEVKASVRLATGRLVIALRGYLA | -0.0889
uchl1_2_7554 (protein) ETKFVGVLVEIESVNPETGKEYKSRRTLIGTASAIEKLAEEVLELVRTFKEKTKAPVKVKVTVYVSDEETAKKAEKEFKKLEEELKKEGVEVEVEVIVVK | -0.73
uchl1_2_7567 (protein) KPVFIGVKLTLTSKDEKTGKTYKSTHTLIFTESAIDKLVEEIERLALEFQKATGVPVTANIEVYSTDKEVLEKLMKKLKEMAKRLAKEGIKVNIEGKLVE | -0.668
uchl1_89_7583 (protein) EEEREAAARARLRAILAATRAALERLIARWGVRDPEAQAALDALFANAERAIADPSTAAEALAKAEEAARRLLALAPPEKRADVRLATGRLLNALLGYVA | -0.0264
uchl1_89_7582 (protein) EEERLARAREHLRRVLAKTRAALDRLIARLGEPDPELVAAHEELLAAAEAAIADPERAEEYLAKAEEAAVRLVELAPPERRASFRLAVGRLINTLLGYAA | -0.405
uchl1_2_7566 (protein) ETVFVGVKVTLTSYDEKTGKTYKSTRTLIFTESSIDAAVEEIRELALSFREQVGVPVKVEIHIVSTREEVLERLKEKLEEMAEELKEEGIEVEISGEVVK | -0.335

Binder | median log2 fold change
uchl1_2_7572 (protein) KTVFVGVKVTLTAYDEKTGKTYKSTRTLIFTESALEAAAKEIEELALNFQDAVGVPVKVDVHVVSTDEEVLKRLKELLEKMAKKLAKKGIEVNISGEVVK | -0.571
uchl1_2_7565 (protein) ETIFIGVLVTLTSRDEATGKVYRSRRTLIFTESAIDALVEEIKEDALAFKAQTGVPVTVNIHIVSTNEEVVEKLKKKLEEMAKELAKEGITVNISYTVVK | -0.661
uchl1_2_7558 (protein) KSEFVGVKVTITAEDPETGKVYVAKRTFIGLASDIEKLVEEVKKLVLEFKADKKVPVKVKIEAVVSSEETAERLKKELEKMKKELAKEGIEVEITVKVVK | -0.285
uchl1_89_7584 (protein) EEARRAAARERLRRVLAATRERLEALMAKWGVADPEAVAALEELFRHAELAIEDPERAEEALAKAEEAAKRLLALAPEERRADVRMATGRLLNRLLGYVA | -0.114
uchl1_89_7581 (protein) EAARLERAKAKLRAVLAATRAALDRLIARLGEPDPALVAARDALFAAAEAAIADPARAAEYLARAEAAARRLVELAPPERRASFRLAAGRLVNTLLGFAA | -0.302
uchl1_2_7568 (protein) KTVFVGVKVTLTSENKETGKTYKSTHTLIFTESAIEKLVEEIERLALEFKDATGVPVKVDIEVYSTDEEVLKKLMKELKKMAERLKKEGIEVNITGTLVK | -0.4
uchl1_2_7569 (protein) KTVFVGVKVTLEAYDEKTGKRYRSRHTLIFTEDSIEALAKEIKELALDFQKDVGVPVTVNIEVYSTDEAVVKKTMAVLEKMAKELAKEGIKVNITGTVVK | -1.14
uchl1_89_7579 (protein) EEERLARARERLRRVLAATRAELARLEARIGEVSPELAAARDALFAAAEAAIADPALAAAQLEAAEAAARRLVALTPPELRASVRLATGRLLNRLLGYAA | -0.16
uchl1_2_7555 (protein) ASQFVGVLVTITAKDEKTGKTYVSRRTLIGTAESIEKMVEEIKELVLRFKDITKAPVEVKIEVYVSTEETAERMEKELEKLKEELEKKGVKVEIEVHVVE | -0.856
uchl1_89_7576 (protein) AEARAQAARARLRAVLAATRAEVERLLARLGEVDPALRAAFDAFFAAAEAAIADPSTAAAALAAAEAAARRLVELAPPEYRASFRLATGRLLNLLRGYAA | -0.0383
uchl1_89_7578 (protein) EAARLAAARARLRRVLAATRAEVERLLARLGEVPPELRAAFDAFFAAAEAAIADPSTAAEALAAAEAAARRLVELAPPEYRASFRLATGRLLNALRGYAA | 0.184
uchl1_2_7571 (protein) ETVFVGVLVTLRARDAETGKEYRSRRTFIFTEDSIEALAEEIRELALAFQADVGVPVTVDIHIYSTKKEVVEKTKKVLEEMAKELAKEGITVNITGTVVK | -0.528
uchl1_2_7556 (protein) KTVFVGVAIDLTSTNPETGEVFRSRRTLIGTASAIEAMAEEVRELILRFREETGGPVEVRILVVSSDEAVARRLVALLEAMAAELAAEGVTVTVTRRVLK | -0.249
uchl1_2_7570 (protein) KTVFVGVLVTLTSKDAKTGKTYKSRRTYIFTESSIEALAKEIKEDALAFQKDVGVPVTVDIKIYSTKEEVVKKTKAVLEKMAEELAKEGIKVNITGTVVK | -0.683
uchl1_2_7557 (protein) KSEFVGVLVTITARDEETGEVKVARRTFIGLAEDIEKLVEEIKKLVLEFKAQYNVPVEVDIKAVVSSEETAEKLKKELEKMKKELEKEGITVNIEVEVVE | -0.214
uchl1_89_7580 (protein) EEERLRRARERLRRVLEATRAEVERLIARLGEPDPALVAAAEELFAAAEAALEDPERAAEYLARAEAAARRLVELAPPERRASFRLAVGRLVNTLLGYAA | 0.043
